Laboratory results published in PubChem BioAssay (EPA / NIEHS).
Inconclusive results are not listed. Active and inactive are the calls of the source. How the source made its calls, unless noted: active means hit-call score of the fitted dose curve at least 0.9, where 1 is the maximum; inactive means score below 0.9.

Legend:
[1] = BSK_BT_PBMCCytotoxicity: PBMC Cytotoxicity Assessment in the BioMAP Diversity Plus: BT Assay (AID 2284225); details: primary human B cells with PBMC;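 further: PBMC viability measured by Alamar Blue dye reduction fluorescence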
In short: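 PBMC (75,000/well) pretreated with compound 1 h, then activated with SEB and TSST-1 (20 ng/mL each final), incubated 90 h; Alamar Blue added 6 h, fluorescence read at 546/580 nm. Fitted relative to DMSO.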

[2] = read-out: Secreted IgG (sIgG), gene 3500; test: BSK_BT_sIgG: BioMAP Diversity Plus: BT Assay for Secreted IgG (sIgG) Biomarker Activity (AID 2284226); details: primary human B cells with PBMC
In short: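 Human B cell plus PBMC co-culture; secreted IgG measured by ELISA 24 h after chemical dosing. Response fitted in positive direction relative to DMSO baseline.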

[3] = BSK_BT_Bcell_Proliferation: Viability Assessment in the BioMAP Diversity Plus: BT Assay for B cell Proliferation (AID 2284227); details: primary human B cells with PBMC
In short: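 Using a human primary B cell–PBMC co-culture, the assay measures total protein by sulforhodamine B absorbance as a gauge of proliferation after 72 h. Analysis followed the positive fitting direction with DMSO as baseline.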

[4] = read-out: Interleukin 6 (IL6), IL6 (gene 3569); test: BSK_BT_xIL6: BioMAP Diversity Plus: BT Assay for Interleukin 6 (IL6) Biomarker Activity (AID 2284228); details: primary human B cells with PBMC
In short: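 B cells and peripheral blood mononuclear cells (human primary co-culture) were dosed with chemical, and after 24 h IL-6 released into the medium was measured by Luminex xMAP. Responses were analysed as gain of signal over DMSO control.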

[5] = read-out: Interleukin 17A (IL17A), IL17A (gene 3605); test: BSK_BT_xIL17A: BioMAP Diversity Plus: BT Assay for Interleukin 17A (IL17A) Biomarker Activity (AID 2284229); details: primary human B cells with PBMC
In short: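 Secreted IL-17A was the measured endpoint, read by Luminex xMAP multiplex in supernatants of a human B cell/PBMC co-culture harvested 24 h after chemical dosing. Signal increase relative to DMSO defined activity.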

[6] = read-out: Vascular cell adhesion molecule 1 (VCAM1), VCAM1 (gene 7412); test: BSK_MyoF_VCAM1: BioMAP Diversity Plus: MyoF Assay for Vascular cell adhesion molecule 1 (VCAM1) Biomarker Activity (AID 2284231); details: primary human lung fibroblasts
In short: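 ELISA read-out of VCAM-1 on human lung fibroblasts 24 h after chemical treatment, with positive-direction curve fitting relative to DMSO controls. Parallel cultures were stained with sulforhodamine B for total protein to flag overt cytotoxicity.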

[7] = read-out: Collagen I, COL1A1 (gene 1277); test: BSK_MyoF_CollagenI: BioMAP Diversity Plus: MyoF Assay for Collagen I Biomarker Activity (AID 2284238); details: primary human lung fibroblasts
In short: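 Lung fibroblasts (human primary) dosed, 24 h; Collagen I by ELISA; positive-direction fit vs DMSO control. Parallel SRB total-protein staining (0.1% SRB, 10% TCA fixation, 560 nm) flags overt cytotoxicity.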

[8] = read-out: Collagen III, COL3A1 (gene 1281); test: BSK_MyoF_CollagenIII: BioMAP Diversity Plus: MyoF Assay for Collagen III Biomarker Activity (AID 2284239); details: primary human lung fibroblasts
In short: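 ELISA read-out of collagen III from human lung fibroblasts after 24 h of chemical treatment. The DMSO control served as negative control and baseline, with values fitted in the positive direction.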

[9] = CCTE_Mundy_HCI_Cortical_Synap_Neur_Matur_NeuriteCount: CCTE's Synaptogenesis and Neurite Maturation Assay in rat cortical cells for Neurite Count, Mundy Lab (AID 2284222);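 further: exposure from day 7 to day 12 in vitro with readout at day 12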
In short: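 In this multiplexed morphology readout, rat primary cortical neurons are fixed at DIV 12 following dosing at DIV 7 and stained for MAP2, synaptophysin and nuclei. High-content image analysis yields neurite count.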

[10] = CCTE_Mundy_HCI_Cortical_Synap_Neur_Matur_CellBodySpotCount: CCTE's Synaptogenesis and Neurite Maturation Assay in rat cortical cells for Cell Body Spot Count, Mundy Lab (AID 2284223)
In short: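 Rat cortical neurons; AraC @ DIV 5; dose + media change DIV 7; fix DIV 12; anti-MAP2/anti-synaptophysin IF, Hoechst; HCI count of soma synaptophysin puncta/neuron; DMSO = negative control.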

[11] = CCTE_Mundy_HCI_hNP1_Pro_ResponderAvgInten: CCTE's Proliferation Assay in human neuroprogenitor cells, Mundy Lab (AID 2284224; active means hit-call score of the fitted dose curve at least 0.9, where 1 is the maximum;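 further: human neural progenitor cells hNP1 derived from WA09 embryonic stem cells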)
In short: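 Proliferation read as average intensity of BrdU-positive cells, imaged at 26.25 h post-dosing: chemical exposure started after 40–44 h culture, BrdU during final 4 h, paraformaldehyde fixation. Positive-direction fit relative to DMSO.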

[12] = CCTE_Mundy_HCI_Cortical_NOG_NeuronCount: CCTE's Neurite Outgrowth Assay in rat cortical cells for Neuron Count, Mundy Lab (AID 2284236; active means hit-call score of the fitted dose curve at least 0.9, where 1 is the maximum;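 further: neurons counted by imaging betaIII-tubulin and Hoechst stained cortical cells; cells exposed to compound for about 48 hours before fixation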)
In short: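 Read-out: neuron number by high-content imaging of betaIII-tubulin (Alexa Fluor-488) and Hoechst-labelled rat primary cortical cells.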

[13] = CCTE_Mundy_HCI_Cortical_NOG_BPCount: CCTE's Neurite Outgrowth Assay in rat cortical cells for Branch Point Count, Mundy Lab (AID 2284237);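 on AC50: branch points counted about two days after chemical exposure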
In short: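 Measured 50.33 h after dosing, this morphology endpoint uses rat primary cortical cultures labelled for betaIII-tubulin. Branch points are quantified by high-content imaging, with DMSO as negative control and baseline.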

[14] = CCTE_Mundy_HCI_hNP1_Casp3_7: CCTE's Caspase-Glo 3/7 Assay in human neuroprogenitor cells for Apoptosis, Mundy Lab (AID 2284240)
In short: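 Luminescent caspase-3/7 readout, 26.5 h post-dose, in human neural progenitor cells from WA09 embryonic stem cells. Cells grew 40–44 h at 37 °C, 5% CO2 before chemical addition. Activity analysed as signal increase over DMSO baseline.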

[15] = CCTE_Mundy_HCI_hNP1_CellTiter: CCTE's Cell Titer-Glo 2 Assay in human neuroprogenitor cells for Viability, Mundy Lab (AID 2284241; active means hit-call score of the fitted dose curve at least 0.9, where 1 is the maximum;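 on AC50: a hit is a drop in ATP luminescence versus DMSO meaning reduced viability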)
In short: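 Viability read as luminescent ATP content (CellTiter-Glo, 30 min room temperature) twenty-four hours after dosing, relative to DMSO. Cells: WA09-derived hNP1 neuroprogenitors on poly-L-ornithine/laminin, plated 40 to 44 hours before chemical.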

[16] = UKN4_HCS_LUHMES_cell_viability: Viability Assessment in the University of Konstanz (UKN) Leist Lab Neurite Outgrowth Assay in human LUHMES cells (UKN4) (AID 2284232)
In short: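 LUHMES precursors differentiated 2 days, replated at 30000 cells/well without cAMP/GDNF, then compound-treated 24 h. Viability from Hoechst H-33342 and calcein-AM live staining (30 min) by high-content fluorescence imaging; bidirectional fit versus DMSO.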

[17] = UKN2_HCS_IMR90_cell_viability: Viability Assessment in the University of Konstanz (UKN) Leist Lab Neural Crest Cell Migration Assay in human induced IMR90 Pluripotent Stem Cells (UKN2) (AID 2284233);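 further: viability of neural crest cells differentiated from IMR90 iPSC measured by calcein-AM fluorescence imaging; cells exposed to compound for 24 h after a 24 h migration phase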
In short: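 Neural crest cells derived from IMR90 iPSC migrate into a stopper-free zone for 24 h in EGF/FGF medium, then are exposed to compound for 24 h. Viability assessed by calcein-AM and Hoechst staining with high-content imaging, fitted bidirectionally versus DMSO.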

[18] = TAMU_HCS_1.5hr_SingleDonor1434_Cytotoxicity: Cytotoxicity Assessment using High-content Screening (HCS) Fluorescent Imaging for the Texas A&M University (TAMU) 1.5-hr Human Induced Pluripotent Stem Cell (iPSC)-derived Cardiotoxicity Assay (AID 2284234; active means hit-call score of the fitted dose curve at least 0.9, where 1 is the maximum)
In short: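 Human iPSC-derived cardiomyocytes dosed at 0.2, 1, 10, 100 uM final (0.5% DMSO) for 90 min at 37 C. Hoechst 33342-stained nuclei counted by 10x high-content imaging; POD is EC10, a 10% drop in total cell count versus DMSO.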

[19] = TAMU_PeakParms_SingleDonor1434_QT: Texas A&M University (TAMU) 1.5-hr Human Induced Pluripotent Stem Cell (iPSC)-derived Cardiomyocytes Calcium (Ca+2) Flux Assay for Cardiotoxicity: QT (decay-rise ratio) (AID 2284235; active means hit-call score of the fitted dose curve at least 0.9, where 1 is the maximum)
In short: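 iPSC-derived cardiomyocytes (single donor 1434) dosed at 0.2, 1, 10, 100 uM final in 0.5% DMSO, 90 min at 37C. Ca2+ flux fluorescence decay/rise ratio; EC05 (5% increase versus DMSO) as POD, excluding beat-arrest and severe-notch data.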

[20] = CCTE_Mundy_HCI_Cortical_Synap_Neur_Matur_NeuronCount: CCTE's Synaptogenesis and Neurite Maturation Assay in rat cortical cells for Neuron Count, Mundy Lab (AID 2284242; active means hit-call score of the fitted dose curve at least 0.9, where 1 is the maximum;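 further: hits reduce neuron count versus DMSO baseline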)
In short: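 Rat primary cortical cells, AraC added at DIV 5, dosed with media change from DIV 7 to DIV 12. Fixed, Hoechst-stained and immunolabelled for MAP2 and synaptophysin; neuron number counted by high-content imaging, loss fitted versus DMSO.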

Measured: AC50

Clc1cc(Cl)c(-c2c(Cl)c(Cl)cc(Cl)c2Cl)cc1Cl
active: [6] 2.76 µM | [7] 2.99 µM | [8] 12.4 µM
inactive: [1] | [2] | [3] | [4] | [5]

C=C(C)C(=O)OCCOCCOCCOCCOC(=O)C(=C)C
inactive: [1] | [3] | [4] | [5] | [6] | [7] | [8]
active: [2] 20 µM

CCCCCC(C=O)=Cc1ccccc1
active: [2] 26.9 µM | [6] 34.2 µM
inactive: [1] | [3] | [4] | [5] | [7] | [8]

CS(=O)(=O)c1ccc(C2=C(c3ccccc3)C(=O)OC2)cc1
inactive: [1] | [2] | [3] | [4] | [5] | [6] | [7] | [8]

C[C@@H]1CCN(C(=O)[C@H](CCCN=C(N)N)NS(=O)(=O)c2cccc3c2NC[C@H](C)C3)[C@@H](C(=O)O)C1
inactive: [1] | [2] | [3] | [4] | [5] | [6] | [7] | [8]

CN(C)CCOC(C)(c1ccccc1)c1ccccn1 (stereo not drawn)
inactive: [9] | [10] | [11] | [12] | [13] | [14]

CCC(C)c1cc([N+](=O)[O-])cc([N+](=O)[O-])c1OC(=O)OC(C)C (stereo not drawn)
active: [1] 20 µM | [2] 11.1 µM | [3] 26.7 µM | [4] 30.4 µM | [5] 30.7 µM | [6] 8.46 µM | [7] 2.66 µM | [8] 11.5 µM

CC1(C)C2=CCCC(C)(C)[C@]23CC[C@H]1C3
inactive: [1] | [3] | [4] | [5]
active: [2] 20 µM | [6] 31.9 µM | [7] 30.4 µM | [8] 39 µM

C=C(C)C(=O)OCCOCCOCCOC(=O)C(=C)C
inactive: [1] | [2] | [3] | [4] | [5] | [6] | [7] | [8]

COCCc1ccc(OCC(O)CNC(C)C)cc1 (stereo not drawn)
active: [15] 2.98 µM
inactive: [9] | [10] | [12] | [13] | [14]

CC(C=O)Cc1ccc(C(C)(C)C)cc1 (stereo not drawn)
inactive: [1] | [2] | [3] | [4] | [5] | [6] | [7] | [8]

O=C1c2ccccc2C(=O)c2c(O)ccc(O)c21
inactive: [5] | [6] | [7] | [8]
active: [1] 11 µM | [2] 0.36 µM | [3] 11.8 µM | [4] 0.0172 µM

CN(C)C(=S)SC(=S)N(C)C
active: [1] 0.396 µM | [2] 0.244 µM | [3] 0.436 µM | [4] 0.6 µM | [5] 0.367 µM | [6] 35.5 µM | [8] 19.9 µM
inactive: [7]

CC=Cc1ccc(OCC)c(O)c1
inactive: [1] | [3] | [4] | [5] | [6] | [7] | [8]
active: [2] 12.9 µM

Oc1c(Cl)cc(Cl)c(Cl)c1Cc1c(O)c(Cl)cc(Cl)c1Cl
inactive: [9] | [11] | [4] | [19]
active: [10] 9.92 µM | [1] 20 µM | [2] 0.993 µM | [3] 12.6 µM | [5] 2.48 µM | [6] 0.555 µM | [16] 18.3 µM | [17] 3.18 µM | [18] 14.9 µM | [12] 50 µM | [13] 10.4 µM | [7] 0.215 µM | [8] 6.62 µM | [14] 27 µM | [15] 21.2 µM | [20] 5 µM

COCCOCCOCCO
inactive: [9] | [10] | [11] | [17] | [12] | [13] | [14] | [15]

Cc1cc(CCC(=O)OCCOCCOCCOC(=O)CCc2cc(C)c(O)c(C(C)(C)C)c2)cc(C(C)(C)C)c1O
inactive: [1] | [2] | [3] | [4] | [5] | [6] | [7] | [8]

CC(=O)Nc1ccc(C(=O)CCl)cc1
active: [1] 5.36 µM | [2] 2.21 µM | [3] 5.39 µM | [4] 3.46 µM | [5] 2.25 µM | [6] 23.9 µM | [7] 29.5 µM | [8] 20 µM

COc1ccc(CCN2CCC(Nc3nc4ccccc4n3Cc3ccc(F)cc3)CC2)cc1
active: [1] 7.27 µM | [2] 3.17 µM | [3] 5.84 µM | [4] 3.52 µM | [5] 3.17 µM | [6] 5 µM | [7] 8.62 µM | [8] 6.52 µM

c1ccc(CCc2ccccc2)cc1
inactive: [1] | [2] | [3] | [4] | [5]
active: [6] 31 µM | [7] 31.9 µM | [8] 26.9 µM
